From PubChem BioAssay (NCATS) come the findings set out here.

Each structure is given as a SMILES string. Results filed as inconclusive are left out. Calls of active or inactive are those of the source. Calls come from the whole dose curve; as a rule, active = well fitted cell-killing curve with a large enough effect; inconclusive = small, poorly fitted or top-dose-only effect; inactive = flat fitted curve, though single readings scatter. Peptide text beside a SMILES is read from it.
Potency is the fitted concentration of half-maximal effect.

The nature of the test: Cell Viability - LYMP2-019 (AID 973).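 For activity change, negative = cytotoxicity: 0% = DMSO alone and full effect = 92 µM tetraoctylammonium bromide.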 Note: nearly all actives have a fitted effect of over 55% in size. The note with it: LYMP2-019 lymphoblastoid cell line viability; series mostly up to 92.2 µM; activity change, negative = cytotoxicity: at the top concentration. The source says:
NIH Chemical Genomics Center [NCGC]
NIH Molecular Libraries Screening Centers Network [MLSCN]
National Institutes of Environmental Health Sciences [NIEHS]
National Toxicology Program [NTP]
We have developed a 1536-well cell-based assay for quantitative high throughput screening (qHTS) against a number of cell lines to determine in vitro cytotoxicity of small molecules. This particular assay uses a human lymphoblastoid cell line (LYMP2-019) purchased from Coriell Institute for Medical Research.
NCGC Assay Protocol Summary:
The CellTiter-Glo luminescent cell viability assay (Promega) is a homogeneous method to measure the number of viable cells in culture. The end point readout of this assay is based on quantitation of intracellular ATP, an indicator of metabolic activity, using the luciferase reaction. Luciferase catalyzes the oxidation of beetle Luciferin to oxyluciferin and light in the presence of ATP. The luminescent signal is proportional to amount of ATP present.
Using the CellTiter-Glo luminescent cell viability assay, the amount of cellular ATP was measured in the lymphoblastoid cell line with complete culture medium following compound treatment for 24 hours. The assay was performed in opaque white Kalypsys 1536-well plates. In the screen, tetraoctylammonium bromide was used as positive control. Library compounds were measured for their ability to cause acute toxicity in the cell line, as reflected by a decrease in intracellular ATP levels, in a concentration-dependent manner. […] AC50 values were determined from concentration-response data modeled with the standard Hill equation.
qHTS protocol for CellTiter Glo lymphoblastoid cellular assay
[Step] [Parameter] [Value] [Description]
1. Reagent; 5 uL; 2500 lymphoblastoid cells/well
2. Time; 5 hr; 37 C incubation
4. Controls; 23 nL; Tetraoctylammonium bromide 6.4pM to 92 uM
5. Time; 24 hr; 37 C incubation
6. Reagent; 5 uL; CellTiter Glo reagent
7. Time; 30 min; Room Temperature
8. Detection; Luminescence; Viewlux plate reader
Keywords: cell viability, cytotoxicity, lymphoblastoid cell line, luminescence, NTPHTS, NTPHTS_NCGC, NIEHS, DSSTox, MLSMR, MLSCN, NIH Roadmap, qHTS, NCGC
Regarding `CC(=O)Nc1ccc(O)cc1`, the “activity change, negative = cytotoxicity” value is -2.15% (inactive).
`Cc1ccc(C)c(OCCCC(C)(C)C(=O)O)c1`: the “activity change, negative = cytotoxicity” value is 6.84% (inactive).
Turning to `COc1c2occc2cc2ccc(=O)oc12`, the “activity change, negative = cytotoxicity” value is -21.8% (inactive).
Same read-out and setting: the value for `NS(=O)(=O)c1cc(C(=O)O)c(NCc2ccco2)cc1Cl` was -2.74% (inactive); that for `c1ccc2[nH]c(-c3cscn3)nc2c1` was -16.8% (inactive); that for `Nc1ccc(S(N)(=O)=O)cc1` was -21% (inactive).
Still for that read-out and setting: as for `CCCc1cc(=O)[nH]c(=S)[nH]1`, the figure is -5.42% (inactive); as for `CCCCC(CC)COC(=O)C(C#N)=C(c1ccccc1)c1ccccc1` (stereo unspecified), -23% (inactive); as for `COC(=O)[C@H](Cc1ccccc1)NC(=O)[C@@H](N)CC(=O)O` (H-Asp-Phe-OMe), 3.34% (inactive).
Regarding `CN(C)c1ccc2nc3ccc(=[N+](C)C)cc-3sc2c1`, the Potency is 3.16 µM (active).
On the same count and under the same terms, as for `CS(=O)(=O)OCCCCOS(C)(=O)=O`, the entry is “inactive”.
